Experimental data taken from PubChem BioAssay AID1159580 (chemical genetic matrix, 2015).
Where “and” joins values, the source holds several entries; their conditions need not be identical. Equal entries are not always repeated. Among all 5,500 compounds or so, about 2,000 (36%) were called active. Inconclusive results (about 18%) are left out. Cut-off read from the data, not from the text of the source: active = normalized growth mostly below about 0.91 (no sharp cut-off); inconclusive = no clear call, values can overlap the other calls; inactive = mostly above about 0.92. The list shows a part of the results.

Assay: chemical genetic growth profiling, strain panel (AID 1159580);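 note: tested at 20 µM; growth read once vehicle control cultures reached saturation at 30 °C; 1 = growth at the plate median or of vehicle wells; lower values mean less growth of the strain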
Conditions: S. cerevisiae deletion strains, growth OD

Measured: normalized growth

COc1cc(OC)c2c(=O)c(OC)c(-c3ccc(OC)c(OC)c3)oc2c1
inactive: locus YAL021C, strain ccr4, hits give low values 1.01 | locus YAL026C, strain drs2, hits give low values 1.02 | locus YAL030W, strain snc1, hits give low values 1.02 | locus YBL061C, strain skt5, hits give low values 1 | locus YBR009C, strain hhf1, hits give low values 1.01 | locus YBR021W, strain FUR4, hits give low values 0.952 | locus YBR023C, strain chs3, hits give low values 1.01 | locus YBR171W, strain sec66, hits give low values 1.04 | locus YBR229C, strain ROT2, hits give low values 1 | locus YBR231C, strain swc5, hits give low values 1 | locus YBR279W, strain paf1, hits give low values 1.02 | locus YCL011C, strain gbp2, hits give low values 1.01 | locus YCL016C, strain dcc1, hits give low values 1.01 | locus YCL029C, strain bik1, hits give low values 1.01 | locus YCL061C, strain MRC1, hits give low values 1.02 | locus YCL069W, strain vba3, hits give low values 1.02 | locus YCR088W, strain abp1, hits give low values 1.03 | locus YDL005C, strain med2, hits give low values 1.02 | locus YDL035C, strain GPR1, hits give low values 0.996 | locus YDL040C, strain nat1, hits give low values 1.01 | locus YDL074C, strain BRE1, hits give low values 0.995 | locus YDL101C, strain DUN1, hits give low values 1 | locus YDL185W, strain tfp1, hits give low values 1.01 | locus YDL192W, strain arf1, hits give low values 0.987 | locus YDR001C, strain nth1, hits give low values 1.02 | locus YDR069C, strain doa4, hits give low values 1.02 | locus YDR101C, strain arx1, hits give low values 1.01 | locus YDR137W, strain rgp1, hits give low values 1.06 | locus YDR150W, strain NUM1, hits give low values 0.998 | locus YDR159W, strain sac3, hits give low values 1.02 | locus YDR162C, strain NBP2, hits give low values 0.98 | locus YDR195W, strain ref2 1.04 | locus YDR297W, strain sur2, hits give low values 1.01 | locus YDR318W, strain mcm21, hits give low values 0.977 | locus YDR334W, strain swr1, hits give low values 1.02 | locus YDR335W, strain msn5, hits give low values 1.03 | locus YDR388W, hits give low values 0.995 | locus YDR392W, strain spt3, hits give low values 0.91 | locus YDR502C, strain sam2, hits give low values 1.01 | locus YEL003W, strain gim4, hits give low values 1.02 | locus YEL037C, strain rad23, hits give low values 1.02 | locus YEL061C, strain CIN8 (second series), hits give low values 1.02 | locus YEL061C, strain CIN8, hits give low values 1 | locus YER015W, strain faa2, hits give low values 1.01 | locus YER016W, strain bim1, hits give low values 1.01 | locus YER110C, hits give low values 1.02 | locus YER111C, strain swi4, hits give low values 1.03 | locus YER155C, strain BEM2 (second series), hits give low values 1.02 | locus YER155C, strain BEM2, hits give low values 1 | locus YER167W, strain BCK2, hits give low values 1 | locus YFR010W, strain ubp6, hits give low values 1.03 | locus YGL078C, strain dbp3, hits give low values 1.02 | locus YGL086W, strain mad1, hits give low values 1.01 | locus YGL167C, strain pmr1, hits give low values 1 | locus YGL173C, strain kem1, hits give low values 1.01 | locus YGL227W, strain vid30, hits give low values 1.02 | locus YGL240W, strain doc1, hits give low values 1.03 | locus YGL248W, strain PDE1, hits give low values 0.97 | locus YGL253W, strain hxk2, hits give low values 1.02 | locus YGR078C, strain PAC10, hits give low values 0.958 | locus YGR135W, strain pre9, hits give low values 0.968 | locus YGR252W, strain gcn5, hits give low values 0.915 | locus YHR013C, strain ard1, hits give low values 1.01 | locus YHR027C, strain rpn1, hits give low values 1.01 | locus YHR030C, strain SLT2, hits give low values 1.01 and 0.976 | locus YHR079C, strain IRE1 (second series), hits give low values 1.02 | locus YHR079C, strain IRE1, hits give low values 0.992 | locus YHR094C, strain hxt1, hits give low values 1.01 | locus YHR129C, strain ARP1, hits give low values 0.992 | locus YHR142W, strain chs7, hits give low values 1.01 | locus YHR200W, strain rpn10, hits give low values 1 | locus YIL066C, strain RNR3, hits give low values 0.982 | locus YIL073C, strain SPO22, hits give low values 1.03 | locus YIL125W, strain kgd1, hits give low values 1.02 | locus YIR030C, strain dcg1, hits give low values 1 | locus YJL092W, strain hpr5, hits give low values 1.02 | locus YJL095W, strain BCK1 (second series), hits give low values 1.01 | locus YJL095W, strain BCK1, hits give low values 0.934 and 1 | locus YJL115W, strain asf1, hits give low values 1.02 | locus YJL129C, strain trk1, hits give low values 1.01 | locus YJL134W, strain LCB3, hits give low values 1.01 | locus YJL154C, strain vps35, hits give low values 1 | locus YJL164C, strain tpk1, hits give low values 1.01 | locus YJL166W, strain qcr8, hits give low values 1 | locus YJL168C, strain set2, hits give low values 1.02 | locus YJL187C, strain SWE1 (second series), hits give low values 0.996 | locus YJL187C, strain SWE1, hits give low values 1.01 | locus YJR043C, strain POL32, hits give low values 1 | locus YJR066W, strain TOR1, hits give low values 0.941 | locus YJR075W, strain HOC1, hits give low values 0.986 | locus YKL009W, strain mrt4, hits give low values 1.02 | locus YKL068W, hits give low values 1 | locus YKL085W, strain MDH1 (second series), hits give low values 0.997 | locus YKL085W, strain MDH1, hits give low values 0.997 | locus YKL160W, strain elf1, hits give low values 0.995 | locus YKR001C, strain vps1, hits give low values 0.994 | locus YKR026C, strain gcn3, hits give low values 0.997 | locus YKR091W, strain srl3, hits give low values 1.02 | locus YLL001W, strain dnm1, hits give low values 1.03 | locus YLL026W, hits give low values 1.01 | locus YLL041C, strain sdh2, hits give low values 1.01 | locus YLR027C, strain aat2, hits give low values 1.01 | locus YLR039C, strain RIC1, hits give low values 0.976 | locus YLR058C, strain SHM2, hits give low values 0.984 | locus YLR102C, strain apc9, hits give low values 1.01 | locus YLR113W, strain HOG1, hits give low values 0.978 | locus YLR221C, strain rsa3, hits give low values 1.01 | locus YLR258W, strain gsy2, hits give low values 1.02 | locus YLR262C, strain YPT6 (second series), hits give low values 1.08 | locus YLR262C, strain YPT6, hits give low values 0.984 | locus YLR268W, strain sec22, hits give low values 1.03 | locus YLR320W, strain mms22, hits give low values 0.985 | locus YLR330W, strain CHS5, hits give low values 1.01 | locus YLR342W, strain FKS1 (second series), hits give low values 0.973 | locus YLR342W, strain FKS1, hits give low values 1.01 | locus YLR357W, strain rsc2, hits give low values 1.02 | locus YLR370C, strain arc18, hits give low values 1.01 | locus YLR371W, strain rom2, hits give low values 1.02 | locus YLR384C, strain iki3, hits give low values 1.01 | locus YLR418C, strain cdc73, hits give low values 0.954 | locus YML016C, strain PPZ1, hits give low values 0.992 | locus YML032C, strain rad52, hits give low values 0.987 | locus YML120C, strain ndi1, hits give low values 1.02 | locus YML124C, strain tub3, hits give low values 1 | locus YMR058W, strain fet3, hits give low values 1.03 | locus YMR078C, strain ctf18, hits give low values 1.01 | locus YMR125W, strain sto1, hits give low values 1.03 | locus YMR129W, hits give low values 1.03 | locus YMR205C, strain PFK2, hits give low values 1.03 | locus YMR223W, strain ubp8, hits give low values 0.972 | locus YMR231W, strain pep5, hits give low values 1.02 | locus YMR263W, strain SAP30, hits give low values 0.996 | locus YMR307W, strain GAS1, hits give low values 0.981 | locus YNL067W, strain RPL9B, hits give low values 1 | locus YNL071W, strain lat1, hits give low values 1.01 | locus YNL153C, strain GIM3, hits give low values 0.972 | locus YNL183C, strain NPR1, hits give low values 0.926 | locus YNL209W, strain ssb2, hits give low values 1.01 | locus YNL233W, strain BNI4, hits give low values 0.955 | locus YNL248C, strain rpa49, hits give low values 1.02 | locus YNL250W, strain rad50, hits give low values 1.03 | locus YNL271C, strain bni1, hits give low values 1.02 | locus YNL298W, strain CLA4, hits give low values 0.998 | locus YNL307C, strain MCK1, hits give low values 1.01 | locus YNL322C, strain KRE1 (second series), hits give low values 1.02 | locus YNR049C, strain mso1, hits give low values 1.02 | locus YNR052C, strain pop2, hits give low values 0.993 | locus YOL006C, strain TOP1, hits give low values 1.03 | locus YOL012C, strain htz1 0.947 | locus YOL147C, strain pex11, hits give low values 1.02 | locus YOR001W, strain rrp6, hits give low values 1.01 | locus YOR061W, strain CKA2, hits give low values 1.01 | locus YOR069W, strain VPS5, hits give low values 1.01 | locus YOR070C, strain gyp1, hits give low values 1.03 | locus YOR080W, strain dia2, hits give low values 1.01 | locus YOR083W, strain WHI5, hits give low values 0.997 | locus YOR106W, strain vam3, hits give low values 0.992 | locus YOR136W, strain idh2, hits give low values 1.02 | locus YOR144C, strain elg1, hits give low values 1.01 | locus YOR184W, strain ser1, hits give low values 0.992 | locus YOR231W, strain MKK1, hits give low values 1.01 | locus YOR265W, strain rbl2, hits give low values 1 | locus YOR270C, strain vph1, hits give low values 1.09 | locus YOR290C, strain snf2, hits give low values 1 | locus YOR316C, strain cot1, hits give low values 1.01 | locus YPL051W, strain arl3, hits give low values 0.993 | locus YPL078C, strain atp4, hits give low values 1.02 | locus YPL106C, strain sse1, hits give low values 0.999 | locus YPL240C, strain hsp82, hits give low values 1 | locus YPL256C, strain CLN2, hits give low values 0.976 | locus YPR119W, strain clb2, hits give low values 1.01 | locus YPR141C, strain kar3, hits give low values 1.02 | locus YPR163C, strain tif3, hits give low values 1 | locus YPR167C, strain met16, hits give low values 1.04 | strain wtn01, hits give low values 1.04
